Here are results for six molecules from PubChem BioAssay AID2284333 (EPA ToxCast).

The term AC50 denotes the concentration at which the activity in the assay is half-maximal.

Each structure is given as a SMILES string. Records with an inconclusive call do not appear. Active and inactive are the calls of the source. The calls were made as follows: active = hit-call score of the fitted dose curve at least 0.9, where 1 is the maximum; inconclusive = response in the unintended direction; inactive = score below 0.9.

rainbow trout Glucocorticoid Receptor (GR), nr3c1 (gene 100136786), sequence (P49843 whole entry, looked up): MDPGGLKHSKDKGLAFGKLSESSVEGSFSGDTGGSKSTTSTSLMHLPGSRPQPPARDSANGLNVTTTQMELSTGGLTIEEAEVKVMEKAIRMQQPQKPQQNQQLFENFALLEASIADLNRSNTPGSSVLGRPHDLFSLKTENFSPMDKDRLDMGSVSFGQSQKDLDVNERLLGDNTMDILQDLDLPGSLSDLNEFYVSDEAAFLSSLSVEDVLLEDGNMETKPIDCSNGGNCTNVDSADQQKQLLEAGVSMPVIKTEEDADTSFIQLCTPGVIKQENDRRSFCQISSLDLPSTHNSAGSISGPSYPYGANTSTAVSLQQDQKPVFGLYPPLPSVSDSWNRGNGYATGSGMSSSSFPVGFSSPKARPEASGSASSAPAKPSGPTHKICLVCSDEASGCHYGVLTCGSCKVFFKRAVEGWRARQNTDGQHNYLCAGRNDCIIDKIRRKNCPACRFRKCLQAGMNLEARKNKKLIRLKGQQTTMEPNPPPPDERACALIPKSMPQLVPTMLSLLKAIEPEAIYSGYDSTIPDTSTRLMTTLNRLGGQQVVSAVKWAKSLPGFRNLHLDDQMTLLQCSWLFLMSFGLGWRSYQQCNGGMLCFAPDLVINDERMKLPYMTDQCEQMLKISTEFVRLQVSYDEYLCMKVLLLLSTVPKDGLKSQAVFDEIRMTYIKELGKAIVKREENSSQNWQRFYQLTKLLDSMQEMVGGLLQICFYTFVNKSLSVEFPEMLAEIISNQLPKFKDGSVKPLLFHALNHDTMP

For this assay, the target named is rainbow trout Glucocorticoid Receptor (GR), nr3c1 (gene 100136786) (UniProt P49843). As to the kind of experiment: ATG_rtGR_EcoTox2: Attagene TRANS-FACTORIAL EcoTox-2 HepG2 Assay for rainbow trout Glucocorticoid Receptor (GR). As to the method:
ATG_EcoTox2 is a cell-based, multiplexed assay created by modifying the existing Attagene TRANS-FACTORIAL system to include a panel of nuclear receptors from some or all the following species: human (Homo sapiens), african clawed frog (Xenopus laevis), rainbow trout (Oncorhynchus mykiss), japanese medaka (Oryzias latipes), and zebrafish (Danio rerio). The ECOTOX2-FACTORIAL format uses HepG2, a human liver cell line, with measurements taken at 24 hours after chemical dosing in a 24-well plate. ATG_rtGR_EcoTox2 is one of 29 assay components calculated in the ATG_EcoTox2 assay. It is designed to make measurements of mRNA induction, a form of inducible reporter, as detected with fluorescence intensity signals by Reverse transcription polymerase chain reaction (RT-PCR) and Capillary electrophoresis technology.The assay endpoint ATG_rtGR_EcoTox2 was analyzed in the positive analysis fitting direction relative to DMSO as the negative control and baseline of activity. Using a type of inducible reporter, measures of mRNA for gain-of-signal activity can be used to understand the reporter gene at the transcription factor-level as they relate to the gene for glucocorticoid receptor. Furthermore, this assay endpoint can be referred to as a primary readout, because this assay has produced multiple assay endpoints where this one serves a reporter gene function. To generalize the intended target to other relatable targets, this assay endpoint is annotated to the nuclear receptor intended target family, where the subfamily is steroidal.
Human liver HepG2 cells are transiently transfected with multiple reporter transcription units (MRTUs) in 6-well plates using FuGene 6 reagent (Roche; 3 ml FuGene/1 mg DNA). The MRTU constructs are regulated by a cis-regulating element (promoter). Each RTU expresses a GAL4-UAS that regulates the transcription of a nearby target reporter gene sequence. A major difference between the CIS and TRANS system is that in CIS activities of endogenous TFs are measured, whereas the TRANS assay evaluates changes in activities of exogenous, chimeric NR-Gal4 proteins. […] At the end of 24 hour incubation, total RNA was isolated using TriZol reagent (Invitrogen). The isolated RNA is then reverse-transcribed using oligo(dT) primer and Mo-MLV reverse transcriptase (Invitrogen) with DNAse I (Ambion) treatment for 30 min. The one-tenth of the produced cDNA was amplified by PCR using Taq DNA polymerase (Invitrogen) and two reporter sequence-specific primers. The PCR products were fluorescently labeled by primer extension with 6-arboxyfluorescein (6-FAM) 5'-labeled reporter sequence-specific primer (2 min at 95 C, 20 s at 68 C and 10 min at 72 C) and these products were digested with 5U of HpaI (New England Biolabs) for 2h at 37 C. The fragments were purified using Qiaquick PCR columns (Qiagen), analyzed on an ABI 3130xL genetic analyzer (Applied Biosystems) with peak positions identified by using a set of X-rhodamine (ROX)-labeled MapMarker1000 molecular weight standards (BioVentures). The raw capillary electrophoresis data was processed using Attagraph software (Attagene).
In the case of `C[C@@H]1C[C@H]2[C@@H]3CCC4=CC(=O)C=C[C@]4(C)[C@@]3(F)[C@@H](O)C[C@]2(C)[C@@]1(O)C(=O)COP(=O)(O)O`, the AC50 is 0.0206 µM (active).
On to `CC(C)OC(=O)C(C)(C)Oc1ccc(C(=O)c2ccc(Cl)cc2)cc1`, for which the result was inactive.
Same read-out and setting: the value for `Cc1ccc(C)c(OCCCC(C)(C)C(=O)O)c1` was “inactive”.
The same measure, in the same setting: the entry for `CC(C)(Oc1ccc(Cl)cc1)C(=O)O` is “inactive”.
Consider `C=C(c1ccc(C(=O)O)cc1)c1cc2c(cc1C)C(C)(C)CCC2(C)C`, for which the result was inactive.
On the same count and under the same terms, the value for `CC(c1cc2ccccc2s1)N(O)C(N)=O` (stereo unspecified) was “inactive”.
